Assay results: PubChem BioAssay AID1159580 (chemical genetic matrix, 2015)
Values joined by “and” are separate entries in the source; they are usually repeats but may differ in a detail not shown here. Equal values may be shown once. Screen size: about 5,500 compounds; about 2,000 (36%) were called active. Inconclusive results (about 18%) are left out. Cut-off read from the data, not from the text of the source: active = normalized growth mostly below about 0.91 (no sharp cut-off); inconclusive = no clear call, values can overlap the other calls; inactive = mostly above about 0.92. Some of the results follow.

Assay: chemical genetic growth profiling, strain panel (AID 1159580);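 note: tested at 20 µM; growth read once vehicle control cultures reached saturation at 30 °C; 1 = growth at the plate median or of vehicle wells; lower values mean less growth of the strain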
Conditions: growth OD

Measured: normalized growth

CC[N+](CC)(CC)CCOc1cccc(OCC[N+](CC)(CC)CC)c1OCC[N+](CC)(CC)CC
inactive: S. cerevisiae deletion strains, locus YJR066W, strain TOR1, stronger effect = lower value 0.953 | S. cerevisiae deletion strains, locus YKL009W, strain mrt4, stronger effect = lower value 0.99 | S. cerevisiae deletion strains, locus YKL068W, stronger effect = lower value 1 | S. cerevisiae deletion strains, locus YKL085W, strain MDH1 (second series), stronger effect = lower value 1.02 | S. cerevisiae deletion strains, locus YKL085W, strain MDH1, stronger effect = lower value 1.02 | S. cerevisiae deletion strains, locus YKL160W, strain elf1, stronger effect = lower value 1.04 | S. cerevisiae deletion strains, locus YKR001C, strain vps1, stronger effect = lower value 1 | S. cerevisiae deletion strains, locus YKR026C, strain gcn3, stronger effect = lower value 1.01 | S. cerevisiae deletion strains, locus YKR091W, strain srl3, stronger effect = lower value 1.02 | S. cerevisiae deletion strains, locus YLL001W, strain dnm1, stronger effect = lower value 1.04 | S. cerevisiae deletion strains, locus YLL026W, stronger effect = lower value 1.01 | S. cerevisiae deletion strains, locus YLL041C, strain sdh2, stronger effect = lower value 1.01 | S. cerevisiae deletion strains, locus YLR027C, strain aat2, stronger effect = lower value 1.02 | S. cerevisiae deletion strains, locus YLR039C, strain RIC1, stronger effect = lower value 1.11 | S. cerevisiae deletion strains, locus YLR058C, strain SHM2, stronger effect = lower value 1.03 | S. cerevisiae deletion strains, locus YLR102C, strain apc9, stronger effect = lower value 1.01 | S. cerevisiae deletion strains, locus YLR113W, strain HOG1, stronger effect = lower value 0.977 | S. cerevisiae deletion strains, locus YLR221C, strain rsa3, stronger effect = lower value 1.02 | S. cerevisiae deletion strains, locus YLR258W, strain gsy2, stronger effect = lower value 1.01 | S. cerevisiae deletion strains, locus YLR262C, strain YPT6 (second series), stronger effect = lower value 1.05 | S. cerevisiae deletion strains, locus YLR262C, strain YPT6, stronger effect = lower value 1.07 | S. cerevisiae deletion strains, locus YLR268W, strain sec22, stronger effect = lower value 1.01 | S. cerevisiae deletion strains, locus YLR320W, strain mms22, stronger effect = lower value 1.03 | S. cerevisiae deletion strains, locus YLR330W, strain CHS5, stronger effect = lower value 1.01 | S. cerevisiae deletion strains, locus YLR342W, strain FKS1 (second series), stronger effect = lower value 0.996 | S. cerevisiae deletion strains, locus YLR342W, strain FKS1, stronger effect = lower value 1.02 | S. cerevisiae deletion strains, locus YLR357W, strain rsc2, stronger effect = lower value 1 | S. cerevisiae deletion strains, locus YLR370C, strain arc18, stronger effect = lower value 1.01 | S. cerevisiae deletion strains, locus YLR371W, strain rom2, stronger effect = lower value 1.01 | S. cerevisiae deletion strains, locus YLR384C, strain iki3, stronger effect = lower value 1.02 | S. cerevisiae deletion strains, locus YLR418C, strain cdc73, stronger effect = lower value 1.02 | S. cerevisiae deletion strains, locus YML016C, strain PPZ1, stronger effect = lower value 1.01 | S. cerevisiae deletion strains, locus YML032C, strain rad52, stronger effect = lower value 1 | S. cerevisiae deletion strains, locus YML120C, strain ndi1, stronger effect = lower value 1.03 | S. cerevisiae deletion strains, locus YML124C, strain tub3, stronger effect = lower value 1.01 | S. cerevisiae deletion strains, locus YMR058W, strain fet3, stronger effect = lower value 1.01 | S. cerevisiae deletion strains, locus YMR078C, strain ctf18, stronger effect = lower value 1.02 | S. cerevisiae deletion strains, locus YMR125W, strain sto1, stronger effect = lower value 1.01 | S. cerevisiae deletion strains, locus YMR129W, stronger effect = lower value 1.01 | S. cerevisiae deletion strains, locus YMR205C, strain PFK2, stronger effect = lower value 1.03 | S. cerevisiae deletion strains, locus YMR223W, strain ubp8, stronger effect = lower value 1.02 | S. cerevisiae deletion strains, locus YMR231W, strain pep5, stronger effect = lower value 1.01 | S. cerevisiae deletion strains, locus YMR263W, strain SAP30, stronger effect = lower value 0.995 | S. cerevisiae deletion strains, locus YMR307W, strain GAS1, stronger effect = lower value 1.02 | S. cerevisiae deletion strains, locus YNL067W, strain RPL9B, stronger effect = lower value 1.01 | S. cerevisiae deletion strains, locus YNL071W, strain lat1, stronger effect = lower value 1.01 | S. cerevisiae deletion strains, locus YNL128W, strain TEP1, stronger effect = lower value 1.02 | S. cerevisiae deletion strains, locus YNL153C, strain GIM3, stronger effect = lower value 1.01 | S. cerevisiae deletion strains, locus YNL175C, strain NOP13, stronger effect = lower value 0.987 | S. cerevisiae deletion strains, locus YNL183C, strain NPR1, stronger effect = lower value 0.969 | S. cerevisiae deletion strains, locus YNL197C, strain WHI3, stronger effect = lower value 0.987 | S. cerevisiae deletion strains, locus YNL209W, strain ssb2, stronger effect = lower value 1.02 | S. cerevisiae deletion strains, locus YNL224C, strain SQS1, stronger effect = lower value 0.997 | S. cerevisiae deletion strains, locus YNL233W, strain BNI4, stronger effect = lower value 1.02 | S. cerevisiae deletion strains, locus YNL248C, strain rpa49, stronger effect = lower value 1 | S. cerevisiae deletion strains, locus YNL250W, strain rad50, stronger effect = lower value 1.05 | S. cerevisiae deletion strains, locus YNL271C, strain bni1, stronger effect = lower value 1.01 | S. cerevisiae deletion strains, locus YNL298W, strain CLA4, stronger effect = lower value 1.01 | S. cerevisiae deletion strains, locus YNL307C, strain MCK1, stronger effect = lower value 1.02 | S. cerevisiae deletion strains, locus YNL322C, strain KRE1 (second series), stronger effect = lower value 1.02 | S. cerevisiae deletion strains, locus YNL322C, strain KRE1, stronger effect = lower value 1 and 1.01 | S. cerevisiae deletion strains, locus YNR049C, strain mso1, stronger effect = lower value 1.02 | S. cerevisiae deletion strains, locus YNR052C, strain pop2, stronger effect = lower value 1.02 | S. cerevisiae deletion strains, locus YOL006C, strain TOP1, stronger effect = lower value 1.04 | S. cerevisiae deletion strains, locus YOL012C, strain htz1 0.763 | S. cerevisiae deletion strains, locus YOL147C, strain pex11, stronger effect = lower value 1 | S. cerevisiae deletion strains, locus YOR001W, strain rrp6, stronger effect = lower value 1 | S. cerevisiae deletion strains, locus YOR061W, strain CKA2, stronger effect = lower value 1.01 | S. cerevisiae deletion strains, locus YOR069W, strain VPS5, stronger effect = lower value 1.01 | S. cerevisiae deletion strains, locus YOR070C, strain gyp1, stronger effect = lower value 1.02 | S. cerevisiae deletion strains, locus YOR080W, strain dia2, stronger effect = lower value 1.02 | S. cerevisiae deletion strains, locus YOR083W, strain WHI5 (second series), stronger effect = lower value 0.998 | S. cerevisiae deletion strains, locus YOR083W, strain WHI5, stronger effect = lower value 1.04 | S. cerevisiae deletion strains, locus YOR106W, strain vam3, stronger effect = lower value 1.02 | S. cerevisiae deletion strains, locus YOR136W, strain idh2, stronger effect = lower value 1 | S. cerevisiae deletion strains, locus YOR144C, strain elg1, stronger effect = lower value 1.01 | S. cerevisiae deletion strains, locus YOR184W, strain ser1, stronger effect = lower value 1.04 | S. cerevisiae deletion strains, locus YOR231W, strain MKK1, stronger effect = lower value 1 | S. cerevisiae deletion strains, locus YOR265W, strain rbl2, stronger effect = lower value 1.01 | S. cerevisiae deletion strains, locus YOR270C, strain vph1, stronger effect = lower value 1.04 | S. cerevisiae deletion strains, locus YOR290C, strain snf2, stronger effect = lower value 0.958 | S. cerevisiae deletion strains, locus YOR316C, strain cot1, stronger effect = lower value 1.02 | S. cerevisiae deletion strains, locus YPL051W, strain arl3, stronger effect = lower value 1.01 | S. cerevisiae deletion strains, locus YPL055C, strain LGE1, stronger effect = lower value 1.02 | S. cerevisiae deletion strains, locus YPL078C, strain atp4, stronger effect = lower value 1.02 | S. cerevisiae deletion strains, locus YPL106C, strain sse1, stronger effect = lower value 1.02 | S. cerevisiae deletion strains, locus YPL240C, strain hsp82, stronger effect = lower value 1 | S. cerevisiae deletion strains, locus YPL256C, strain CLN2, stronger effect = lower value 1.05 | S. cerevisiae deletion strains, locus YPR119W, strain clb2, stronger effect = lower value 1.02 | S. cerevisiae deletion strains, locus YPR141C, strain kar3, stronger effect = lower value 1.02 | S. cerevisiae deletion strains, locus YPR163C, strain tif3, stronger effect = lower value 1.02 | S. cerevisiae deletion strains, locus YPR167C, strain met16, stronger effect = lower value 1.02 | S. cerevisiae deletion strains, strain wtn01, stronger effect = lower value 0.996 | S. cerevisiae strains, strain wild type, stronger effect = lower value 1.01
